In publication PMC4336329 (PLoS ONE, 2015):
Among all 310,000 compounds or so, about 2,200 (0.71%) showed an effect of 50% or more. Effects have a minus sign here. Many of the other results were omitted from the sample, so strong results are more common in it than they were.

molecular target: human ether-à-go-go-related gene (hERG) potassium channel (human, UniProt Q12809); assay: primary screen, population patch clamp on CHO cells stably expressing hERG; higher = less effect of the substance
Sequence (Q12809 whole entry, looked up): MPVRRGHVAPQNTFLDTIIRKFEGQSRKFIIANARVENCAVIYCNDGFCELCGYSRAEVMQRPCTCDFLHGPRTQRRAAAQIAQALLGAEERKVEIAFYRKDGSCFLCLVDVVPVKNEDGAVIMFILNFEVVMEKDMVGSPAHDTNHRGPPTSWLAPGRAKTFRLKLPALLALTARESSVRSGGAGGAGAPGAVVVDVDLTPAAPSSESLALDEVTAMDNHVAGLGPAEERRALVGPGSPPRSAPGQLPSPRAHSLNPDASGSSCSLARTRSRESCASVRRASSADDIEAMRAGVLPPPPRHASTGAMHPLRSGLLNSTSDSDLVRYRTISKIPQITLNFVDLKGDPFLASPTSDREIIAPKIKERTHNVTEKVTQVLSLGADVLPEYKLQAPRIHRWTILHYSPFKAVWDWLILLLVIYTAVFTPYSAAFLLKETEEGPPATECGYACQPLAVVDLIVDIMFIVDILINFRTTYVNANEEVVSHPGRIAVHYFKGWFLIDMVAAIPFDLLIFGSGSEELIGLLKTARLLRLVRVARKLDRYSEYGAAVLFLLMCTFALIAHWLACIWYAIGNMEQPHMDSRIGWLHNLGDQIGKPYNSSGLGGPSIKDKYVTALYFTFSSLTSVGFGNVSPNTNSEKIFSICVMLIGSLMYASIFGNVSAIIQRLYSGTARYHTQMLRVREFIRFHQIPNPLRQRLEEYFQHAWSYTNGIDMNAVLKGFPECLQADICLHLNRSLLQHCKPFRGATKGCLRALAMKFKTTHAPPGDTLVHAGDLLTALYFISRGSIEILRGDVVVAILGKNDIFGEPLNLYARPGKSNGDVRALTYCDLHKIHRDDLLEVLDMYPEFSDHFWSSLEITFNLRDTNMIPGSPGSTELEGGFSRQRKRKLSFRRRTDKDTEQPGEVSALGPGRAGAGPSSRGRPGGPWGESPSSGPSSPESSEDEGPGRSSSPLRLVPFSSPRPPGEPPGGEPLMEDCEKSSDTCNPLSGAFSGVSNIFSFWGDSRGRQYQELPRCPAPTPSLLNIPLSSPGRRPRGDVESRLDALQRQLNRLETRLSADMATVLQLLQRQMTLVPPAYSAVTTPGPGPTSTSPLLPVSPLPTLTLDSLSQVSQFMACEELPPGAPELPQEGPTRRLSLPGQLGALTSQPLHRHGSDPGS

Compound	hERG current change (%, negative = inhibition) at 1uM [%]
CCOC(=O)C1CCN(C(=O)c2sc3ncnc(N4CCC(C)CC4)c3c2C)CC1	-57.3
Cc1cc(C(=O)CN2C(=O)c3ccccc3C2=O)c(C)n1Cc1cccs1	9.88
COc1ccc(Nc2c3c(nc4ccccc24)CCCC3)cc1OC	-78
CCOc1ccc(NC(=O)CNC(=O)c2ccc(OC)c(OC)c2)cc1	5.55
Cc1ccc(NCc2nnc(SCCN3CCCCC3)n2CC2CCCO2)cc1Cl (centres unmarked)	-59.1
Cn1c(=O)[nH]c(=O)c2c1nc(N1CCCCCC1)n2CCSc1nc2ccccc2o1	7.86
Cc1ccc(OCC(O)CN2CCN(c3ccc(C)cc3)CC2)cc1 (centres unmarked)	-3.83
COc1cccc(CN2CCCC(CNC(=O)c3ccc(F)cc3)C2)c1OC (centres unmarked)	-12.6
CC1CN(S(=O)(=O)c2cccc(C(=O)NCC3COc4ccccc4O3)c2)CC(C)O1 (centres unmarked)	0.895
Cl.OC(COCc1ccc(Cl)cc1)CN1CCN(c2ccccn2)CC1 (centres unmarked)	-24.9
COc1ccccc1NC(=O)c1ccc(S(=O)(=O)NCc2ccco2)cc1	13.8
CC(c1cccs1)N(Cc1ccco1)C(=S)Nc1ccccc1Cl (centres unmarked)	11.9
CCn1c(C)[n+](CC)c2ccc(C(=O)N(C)c3ccccc3)cc21.[I-]	25.5
CCOc1ccc(NC(=O)CN2CCN(c3ccc(F)cc3)CC2)cc1	11.4
CC1CC(C)CN(Cc2nc(N)nc(Nc3ccc4ccccc4c3)n2)C1 (centres unmarked)	-61.1
COc1ccc(Cl)c(N2CCN(CCCNC(=O)Nc3ccc(C)cc3)CC2)c1	-24.5
O=C(CN1CCN(Cc2ccccc2)CC1)Nc1ccc(Cl)cc1	-32.3
Cc1ccc(C)c(-n2c(SCC(=O)Nc3nonc3C)nnc2-c2ccoc2C)c1	9.3
Cc1cccn2c(=O)c3cc(C(=O)NCCN4CCOCC4)n(C)c3nc12	9.82
COCCCn1c(C(=O)Nc2ccc3c(c2)OCO3)cc2c(=O)n3ccccc3nc21	13.5
